Molecules are shown by their SMILES. Values without a mark were called inactive. For some of these results: Potency and affinity values are given separately. Active and inactive are the calls of the source. No rule for the calls is given here.

The results in this text go back to PubChem BioAssay (NCATS).

The conditions of assay [1]: Ebola virus entry assay, green fluorescence channel.
The conditions of assay [2]: Ebola virus entry assay, blue channel fluorescence.
The conditions of assay [3]: Ebola virus entry assay, ratio channel.
For assay [4] the following is noted: Ebola virus entry assay, reporter ratio channel; Channel type: primary.
The conditions of assay [5]: Ebola virus entry assay, blue channel (ratio component).
For efficacy in this document: 0% is about no effect.

For orientation: AC50 means the concentration giving half of the maximal activity seen. In the case of `Cc1cccc(N(C)C(=S)Oc2ccc3c(c2)CCC3)c1`, the efficacy in assay [1] is 64.2%. In addition, the AC50 in assay [2] and in assay [4] was 39.8 µM (active) in each case. Further, the outcome in assay [3] was inactive.

With `CCCCCCOC(=O)NC(=N)c1ccc(NCc2nc3cc(C(=O)N(CCC(=O)OCC)c4ccccn4)ccc3n2C)cc1`, the efficacy in assay [1] was 128%. Also, the values for the half-maximal activity concentration (AC50) in assay [2], in assay [3] and in assay [4] were 3.55 µM (active), 3.16 µM (active) and 3.16 µM (active), respectively.

Take `CSc1ccc2c(c1)C(N1CCN(C)CC1)Cc1ccccc1S2` (configuration not stated): in assay [1], the efficacy was -190%. Also, the AC50 was 3.55 µM (active) in assay [2], 3.16 µM (active) in assay [3] and 3.16 µM (active) in assay [4].

Take `CN1CCN(C2=Nc3cc(F)ccc3Cc3ccccc32)CC1`: the efficacy in assay [1] was 49.4%. Moreover, the AC50 is 22.4 µM (active) in assay [2], 31.6 µM (active) in assay [3] and 31.6 µM (active) in assay [4].

On to `COc1ccc(CCN2CCC(Nc3nc4ccccc4n3Cc3ccc(F)cc3)CC2)cc1`, for which the efficacy in assay [1] was -220%. Also, the AC50 in assay [2] was 5.01 µM (active); in assay [3], 2.82 µM (active); in assay [4], 2.82 µM (active).

For `O=C1[C@H]2CCCC[C@H]2C(=O)N1CCCCN1CCN(c2nsc3ccccc23)CC1`, the efficacy in assay [1] was 104%. In addition, the AC50 in assay [2] was 20 µM (active); in assay [3], 17.8 µM (active); in assay [4], 17.8 µM (active).

With `Clc1ccc(CSC(Cn2ccnc2)c2ccc(Cl)cc2Cl)cc1` (configuration not stated), the efficacy in assay [1] was -183%. In addition, the figures for the half-maximal activity concentration (AC50) in assay [2], in assay [3] and in assay [4] were 5.62 µM (active), 4.47 µM (active) and 4.47 µM (active), respectively.

Turning to `CC(NCCC(c1ccccc1)c1ccccc1)c1ccccc1` (configuration not stated), the efficacy in assay [1] is -189%. The AC50 is 2 µM (active) in assay [2], 2.51 µM (active) in assay [3] and 2.51 µM (active) in assay [4].

Turning to `O=C(CCCN1CCN(c2ccc(F)cc2)CC1)NC1c2ccccc2CSc2ccccc21` (configuration not stated), the efficacy in assay [1] is 64.4%. Further, the AC50 was 8.91 µM (active) in assay [2], 7.08 µM (active) in assay [3] and 7.08 µM (active) in assay [4].

As to `O=C(N[C@H]1N=C(c2ccccc2F)c2cccc3c2N(CC3)C1=O)c1cc2ccccc2[nH]1`, the efficacy in assay [1] is -43.7%. The AC50 in assay [2] is 17.8 µM (active); in assay [3], 20 µM (active); in assay [4] it was 20 µM (active).

For the compound `O=C(OCC(O)CO)c1ccccc1Nc1ccnc2cc(Cl)ccc12` (configuration not stated), the efficacy in assay [1] was 41.9%. For the same compound, the AC50 in assay [2] is 39.8 µM (active); in assay [3], 20 µM (active); in assay [4], 20 µM (active).

In the case of `C[C@H]1C[C@H]2[C@@H]3CCC4=CC(=O)C=C[C@]4(C)[C@@]3(Cl)[C@@H](O)C[C@]2(C)[C@@]1(O)C(=O)CO`, the efficacy in assay [1] was 103%. Further, the AC50 in assay [2] was 25.1 µM (active); in assay [3] it was 20 µM (active); in assay [4] it was 20 µM (active).

`OCc1cc(C(O)CNCCCCCCOCCCCc2ccccc2)ccc1O` (configuration not stated): the efficacy in assay [1] was 98.5%. Further, the AC50 in assay [2] was 7.94 µM (active); in assay [3] it was 7.08 µM (active); in assay [4] it was 7.08 µM (active).

Consider `CC(=O)OCC(=O)[C@@]12N=C(C)O[C@@H]1C[C@H]1[C@@H]3CCC4=CC(=O)C=C[C@]4(C)[C@H]3[C@@H](O)C[C@@]12C`, for which, in assay [1], the efficacy is 27%. The result in assay [2], in assay [3], in assay [4] and in assay [5] was inactive.

With `C[C@]12CCC(=O)C=C1[C@@H]1C[C@@H]1[C@H]1[C@@H]3[C@@H]4C[C@@H]4[C@@]4(CCC(=O)O4)[C@@]3(C)CC[C@@H]12`, the efficacy in assay [1] is 65.1%. Also, the compound was called inactive in assay [2], in assay [3] and in assay [5]. In addition, in assay [4], the AC50 was 39.8 µM (active).

On to `C=C1C(=C/C=C2\CCC[C@]3(C)[C@@H]([C@H](C)/C=C/[C@@H](O)C4CC4)CC[C@@H]23)C[C@@H](O)C[C@@H]1O`, for which the efficacy in assay [1] was 59.6%. The compound was classed as inactive in assay [2], in assay [3] and in assay [5]. For the same compound, the concentration at half-maximal activity (AC50) in assay [4] was 39.8 µM (active).

On to `CCN(CC)CC(=O)Nc1c(C)cccc1C(=O)OC`, for which the efficacy in assay [1] was 26%. In addition, the outcome in assay [2], in assay [3], in assay [4] and in assay [5] was inactive.

On to `O=C(CS)Nc1ccccc1`, for which, in assay [1], the efficacy is 30.5%. In addition, the outcome in assay [2], in assay [3] and in assay [5] was inactive. Also, the AC50 in assay [4] was 25.1 µM (active).

As for `O=C(Nc1ccc(S(=O)(=O)N2CCOCC2)cc1)c1cc(Cl)ccc1NS(=O)(=O)c1ccc(Cl)s1`, the efficacy in assay [1] was 119%. The result in assay [2], in assay [3] and in assay [5] was inactive. Also, in assay [4], the AC50 is 39.8 µM (active).

On to `C[C@]12CCC(=O)C=C1CC[C@@H]1[C@@H]2CC[C@@]2(C)[C@H]1CC[C@]2(O)C(=O)CO`, for which the efficacy in assay [1] is 55.8%. Further, the result in assay [2], in assay [3], in assay [4] and in assay [5] was inactive.

On to `CCCCC/C=C\C/C=C\CCCCCCCC(=O)NC(C)c1ccccc1` (configuration not stated), for which the efficacy in assay [1] is 130%. Also, the compound was called inactive in assay [2], in assay [3] and in assay [5]. The AC50 in assay [4] is 39.8 µM (active).

On to `CCOP(=S)(OCC)O/N=C(\C#N)c1ccccc1`, for which the efficacy in assay [1] was -42.7%. Also, the compound was called inactive in assay [2], in assay [3], in assay [4] and in assay [5].

As for `CC1(C)O[C@@H]2C[C@H]3[C@@H]4C[C@H](F)C5=CC(=O)C=C[C@]5(C)[C@H]4[C@@H](O)C[C@]3(C)[C@]2(C(=O)CO)O1`, the efficacy in assay [1] was 79.9%. Moreover, the outcome in assay [2], in assay [3], in assay [4] and in assay [5] was inactive.

As for `COP(=S)(OC)Oc1ccc(S(N)(=O)=O)cc1`, in assay [1], the efficacy was -39.4%. For the same compound, the compound was classed as inactive in assay [2], in assay [3], in assay [4] and in assay [5].

Take `COC(=O)Nc1nc2ccc(Sc3ccccc3)cc2[nH]1`: in assay [1], the efficacy is 73.8%. The compound was classed as inactive in assay [2] and in assay [5]. Further, the AC50 in assay [3] and in assay [4] was 4.47 µM (active) each time.
